Reference: PubChem BioAssay AID652042 (Broad Institute, 2013)
The campaign covered roughly 1,100 compounds. About 350 (32%) were called active. The rule behind the calls is not given here. A selection follows. Measured potencies and affinities stand elsewhere.

Assay: viability loss in CEM21 cells – cell-based, CellTiter-Glo luminescence, cherry-picked, cytotoxicity control for viral fusion inhibitor project, dose response (AID 652042)
Conditions: CellTiter-Glo ATP luminescence, 24 h; series mostly up to 35 µM
With `CC(C)(C)c1ccc(-n2ncc3c2CCCC3NC(=O)CN2CCCC2=O)cc1` (stereo not given) the activity change, negative = cytotoxicity was “inactive”.
In the case of `Cc1cc(C(=O)NC2CCCc3c2cnn3-c2ccc(C(C)(C)C)cc2)nn1C` (stereo not given), the activity change, negative = cytotoxicity was “inactive”.
In the case of `CCC12CN(S(=O)(=O)c3ccc(C)cc3)CC(CC)(CN(S(=O)(=O)c3ccc(C)cc3)C1)C2=O`, the activity change, negative = cytotoxicity was “inactive”.
With `O=C(C[C@@H]1C/C=C/CC[C@@H](Cc2ccc(F)cc2)C(=O)O[C@H](c2ccccc2)CNC1=O)NCCO` the activity change, negative = cytotoxicity was “inactive”.
With `CC[C@@]12C(=O)N(c3ccc(C)cc3)C(=O)N1[C@H](c1ccc(OC)cc1)[C@@H]1C(=O)N(C(C)(C)C)C(=O)[C@@H]12` the activity change, negative = cytotoxicity was “inactive”.
For `O=C(c1ccc2ncsc2c1)N1CCN(c2nc3ccccc3s2)CC1`, the activity change, negative = cytotoxicity was “inactive”.
For `Cc1cc(CSc2ccccc2)ccc1NC(=O)c1ccc(CN2CCOCC2)cc1`, the activity change, negative = cytotoxicity was “inactive”.
In the case of `CCCOc1ccc2ccccc2c1/C=N/n1cnnc1`, the activity change, negative = cytotoxicity was “inactive”.
In the case of `CS(=O)(=O)N1CCN(c2ccccc2NC(=O)C(c2ccccc2)c2ccccc2)CC1`, the activity change, negative = cytotoxicity was “inactive”.
In the case of `COC(=O)C[C@H]1C=C[C@H](NC(=O)c2ccccn2)[C@@H](CO)O1`, the activity change, negative = cytotoxicity was “inactive”.
With `C[C@@H]1CNC(=O)c2c(C(=O)N3CCN(c4ccccc4)CC3)ncn21` the activity change, negative = cytotoxicity was “inactive”.
For `O=C(N(Cc1ccccc1)c1ccccn1)C12CC3CC(CC(C3)C1)C2`, the activity change, negative = cytotoxicity was “inactive”.
For `CCNC1CCC(Nc2ccnc3cc(Cl)ccc23)CC1` (stereo not given), the activity change, negative = cytotoxicity was “inactive”.
With `O=C(Nc1cccc(F)c1)c1cc(S(=O)(=O)N2CCC(C(=O)O)CC2)ccc1F` the activity change, negative = cytotoxicity was “inactive”.
With `CC(C)OCCCn1c(=S)[nH]c2ccc(N3CCOCC3)cc2c1=O` the activity change, negative = cytotoxicity was “inactive”.
In the case of `Cc1ccc(C(=O)CN2C(=O)c3ccccc3S2(=O)=O)cc1`, the activity change, negative = cytotoxicity was “inactive”.
For `O=C(Nc1ccccc1N1CCN(C(=O)c2ccccc2)CC1)c1ccc(Br)o1`, the activity change, negative = cytotoxicity was “inactive”.
With `O=C(c1ccc(S(=O)(=O)Nc2ccc(F)cc2)cc1)N1CCN(C(=O)c2ccco2)CC1` the activity change, negative = cytotoxicity was “inactive”.
For `CCOC(=O)c1cccc(NS(=O)(=O)c2ccc(NC(C)=O)cc2)c1`, the activity change, negative = cytotoxicity was “inactive”.
In the case of `COc1cc2c(c(OCC(=O)NC(C)C)c1)C(=O)O[C@@H](C)CCCC(=O)CCCCC2`, the activity change, negative = cytotoxicity was “inactive”.
For `Nc1c(Cl)cc2c(c1Oc1ccccc1)C(=O)c1ccccc1C2=O`, the activity change, negative = cytotoxicity was “inactive”.
For `CN(Cc1cccs1)c1ncnc2sccc12`, the activity change, negative = cytotoxicity was “inactive”.
In the case of `C[C@@H]1CN([C@H](C)CO)C(=O)c2cccc(NC(=O)C3CCCCC3)c2O[C@H]1CN(C)Cc1ccccc1`, the activity change, negative = cytotoxicity was “inactive”.
With `C[C@@H]1CN([C@H](C)CO)C(=O)c2cccc(NC(=O)c3ccncc3)c2O[C@H]1CN(C)CC1CCCCC1` the activity change, negative = cytotoxicity was “inactive”.
In the case of `C[C@H]1CN([C@@H](C)CO)C(=O)c2cccc(NC(=O)c3ccncc3)c2O[C@@H]1CN(C)C(=O)Nc1cccc2ccccc12`, the activity change, negative = cytotoxicity was “inactive”.
For `C[C@@H]1CN([C@H](C)CO)C(=O)c2cccc(NC(=O)c3ccncc3)c2O[C@@H]1CN(C)Cc1ccc(C(=O)O)cc1`, the activity change, negative = cytotoxicity was “inactive”.
In the case of `CC(C)(C)c1ccc(-c2noc(CCC(N)=O)n2)cc1`, the activity change, negative = cytotoxicity was “inactive”.
For `CCOc1ccc(N(CC(=O)NCCSCc2ccc(Cl)cc2)S(C)(=O)=O)cc1`, the activity change, negative = cytotoxicity was “inactive”.
With `CCCN(CC(=O)Nc1ccccc1OC)C(=O)c1cccc(S(=O)(=O)NCc2ccccc2)c1` the activity change, negative = cytotoxicity was “inactive”.
For `Cc1n[nH]c(C)c1S(=O)(=O)N(CC(=O)NC1CCCC1)c1ccc(C(C)C)cc1`, the activity change, negative = cytotoxicity was “inactive”.
In the case of `COc1ccc(Cl)cc1NC(=O)CN(C1CCCCC1)S(C)(=O)=O`, the activity change, negative = cytotoxicity was “inactive”.
With `C#CCn1c(=O)c2c(ncn2C)n(C)c1=O` the activity change, negative = cytotoxicity was “inactive”.
In the case of `C=C1CCN([C@H](C(=O)OCc2cccc(C)c2)C(C)C)S(=O)(=O)c2ccccc21`, the activity change, negative = cytotoxicity was “inactive”.
With `CCN1C(=O)[C@H]2[C@H]3CN=C(SCc4ccc(Cl)cc4)N3[C@@](CC)(C(=O)OC)[C@H]2C1=O` the activity change, negative = cytotoxicity was “inactive”.
For `O=C(Nc1cc(Cl)cc(Cl)c1)C(c1ccccc1)N1CCCCC1` (stereo not given), the activity change, negative = cytotoxicity was “inactive”.
For `Cc1onc(-c2ccccc2)c1C(=O)OCCOc1cccc(Cl)c1`, the activity change, negative = cytotoxicity was “inactive”.
For `CCn1c(C)cc(C(=O)CN2C(=O)c3ccccc3S2(=O)=O)c1C`, the activity change, negative = cytotoxicity was “inactive”.
With `O=C(Nc1cc2c3c(c1)CC(=O)N3CCC2)c1ccc(Cl)cc1` the activity change, negative = cytotoxicity was “inactive”.
With `CN(c1ccccc1)S(=O)(=O)c1ccc(Cl)c(C(=O)Nc2nc3ccccc3[nH]2)c1` the activity change, negative = cytotoxicity was “inactive”.
With `O=C(NCCCc1nc2ccccc2[nH]1)c1ccco1` the activity change, negative = cytotoxicity was “inactive”.
In the case of `CCNC(=O)C[C@H]1CC[C@@H]2[C@@H](COc3ccc(NC(=O)Nc4cccc(OC)c4)cc3C(=O)N2C)O1`, the activity change, negative = cytotoxicity was “inactive”.
In the case of `Cc1[nH]c2ccccc2c1/C=N\NC(=O)c1ccccc1Cl`, the activity change, negative = cytotoxicity was “inactive”.
In the case of `COc1cccc(-c2noc(C3CCCN(S(=O)(=O)c4cccc(Cl)c4C)C3)n2)c1` (stereo not given), the activity change, negative = cytotoxicity was “inactive”.
For `CCOc1cccc(N(C(=O)Cc2cccs2)C(C(=O)NC2CCCCC2)c2cccn2C)c1` (stereo not given), the activity change, negative = cytotoxicity was “inactive”.
With `Cc1ccc2c(c1)C(=C(C#N)C#N)CCN2` the activity change, negative = cytotoxicity was “inactive”.
In the case of `COc1ccc(C(=O)CN2C(=O)c3ccccc3S2(=O)=O)cc1`, the activity change, negative = cytotoxicity was “inactive”.
For `COc1cc(/C=N/NS(=O)(=O)c2ccc(C)cc2)ccc1OCc1cccc(C(=O)O)c1`, the activity change, negative = cytotoxicity was “inactive”.
With `CCOc1ccccc1CNc1ncnc2ccc(-c3c(C)noc3C)cc12` the activity change, negative = cytotoxicity was “inactive”.
With `COC(=O)C1(C(=O)OC)C[C@H](c2ccc(OC)cc2)N(Cc2ccccc2OC)[C@@H]1c1ccccc1` the activity change, negative = cytotoxicity was “inactive”.
With `CCCCn1c(CN(C)Cc2ccccc2)nc2c1c(=O)n(C)c(=O)n2C` the activity change, negative = cytotoxicity was “inactive”.
For `CCCNC(=O)C[C@H]1C[C@H]2c3cc(NC(=O)CN(C)C)ccc3O[C@H]2[C@@H](CO)O1`, the activity change, negative = cytotoxicity was “inactive”.
In the case of `CC[C@@]1(C(=O)OC)N[C@H](CN(C)C(=O)Nc2ccc(C(F)(F)F)cc2)[C@@H]2C(=O)N(Cc3ccccc3)C(=O)[C@@H]21`, the activity change, negative = cytotoxicity was “inactive”.
In the case of `COC(=O)[C@]12CCCCC=C1N(Cc1ccco1)C(=O)[C@H](CC(=O)NCCc1ccccc1OC)C2`, the activity change, negative = cytotoxicity was “inactive”.
For `Cn1c(=O)oc2cc(S(=O)(=O)NCc3ccncc3)ccc21`, the activity change, negative = cytotoxicity was “inactive”.
In the case of `OCCN1CCN(C(=S)c2ccc(-c3ccccc3)cc2)CC1`, the activity change, negative = cytotoxicity was “inactive”.
For `CC1CCCN(C(=O)c2ccc(S(=O)(=O)N3CCC(c4nc5ccccc5s4)CC3)cc2)C1` (stereo not given), the activity change, negative = cytotoxicity was “inactive”.
With `Cn1cc(S(=O)(=O)N2CCOCC2)cc1C(=O)Nc1cccc(Cl)c1` the activity change, negative = cytotoxicity was “inactive”.
With `Cn1c(C(=O)N2CCN(c3nc4ccccc4s3)CC2)cc2sccc21` the activity change, negative = cytotoxicity was “inactive”.
For `CN(CC(=O)NCCc1ccc(S(N)(=O)=O)cc1)CC(=O)Nc1ccc(Cl)c(C(F)(F)F)c1`, the activity change, negative = cytotoxicity was “inactive”.
In the case of `CCN(C[C@H]1N[C@@](C)(C(=O)OC)[C@H]2C(=O)N(Cc3ccccc3)C(=O)[C@@H]12)C(=O)Nc1ccccc1`, the activity change, negative = cytotoxicity was “inactive”.
In the case of `CCc1cc2c(NCc3ccco3)ncnc2s1`, the activity change, negative = cytotoxicity was “inactive”.
With `Nc1nc2c(ncn2[C@@H]2O[C@H](C(=O)NCC(c3ccccc3)c3ccccc3)[C@@H](O)[C@H]2O)c(=O)[nH]1` the activity change, negative = cytotoxicity was “inactive”.
In the case of `Nc1ncn([C@H]2C[C@H](O)[C@@H](CO)O2)c(=O)n1`, the activity change, negative = cytotoxicity was “inactive”.
In the case of `COc1ccccc1-c1c(-c2ccc(O)cc2O)n[nH]c1C(F)(F)F`, the activity change, negative = cytotoxicity was “inactive”.
With `C=C1CCN([C@H](C(=O)OCc2ccc(C)cc2)C(C)C)S(=O)(=O)c2ccccc21` the activity change, negative = cytotoxicity was “inactive”.
For `COC(=O)[C@]1(C)N[C@H](CN(C)S(=O)(=O)c2ccc(-c3ccccc3)cc2)[C@@H]2C(=O)N(Cc3ccccc3)C(=O)[C@@H]21`, the activity change, negative = cytotoxicity was “inactive”.
With `O=C(NCc1ccco1)c1ccc(Cn2c(=O)c3ccccc3n(Cc3ccc(Cl)cc3)c2=O)cc1` the activity change, negative = cytotoxicity was “inactive”.
For `COc1ccc(CCN(Cc2cccs2)S(=O)(=O)c2ccc(-n3cnnn3)cc2)cc1OC`, the activity change, negative = cytotoxicity was “inactive”.
In the case of `Nc1c(S(=O)(=O)c2cccs2)c2nc3ccccc3nc2n1CCc1ccccc1`, the activity change, negative = cytotoxicity was “inactive”.
With `CCOC(=O)[C@@H]1[C@H]2COc3ccc(Br)cc3[C@@H]2N2C(=O)N(c3cccc(F)c3)C(=O)[C@@]12C` the activity change, negative = cytotoxicity was “inactive”.
For `Cn1c(=O)c2c(nc(Oc3ccc4ccccc4c3)n2C)n(C)c1=O`, the activity change, negative = cytotoxicity was “inactive”.
In the case of `COc1ccc(/C=C/c2nc(S(=O)(=O)c3ccccc3)c(NCCCN(C)C)o2)cc1OC`, the activity change, negative = cytotoxicity was “inactive”.
In the case of `COc1cc(/C=N/O)ccc1OCc1ccc(C(=O)O)cc1`, the activity change, negative = cytotoxicity was “inactive”.
For `O=C(Nc1cc(Cl)cc(Cl)c1)C1CCC(=O)N1Cc1ccccc1Cl` (stereo not given), the activity change, negative = cytotoxicity was “inactive”.
In the case of `CCCNC(=O)N1[C@H](C#N)[C@H](c2ccc(-c3cccc(OC)c3)cc2)[C@@H]1CO`, the activity change, negative = cytotoxicity was “inactive”.
In the case of `CN(C)C(=O)CCC(=O)N1CCCC(C(=O)c2ccc3c4c(cccc24)CC3)C1` (stereo not given), the activity change, negative = cytotoxicity was “inactive”.
In the case of `O=C(C[C@H]1C[C@H]2c3cc(NC(=O)NC4CCCC4)ccc3O[C@H]2[C@@H](CO)O1)NC1CCCCC1`, the activity change, negative = cytotoxicity was “inactive”.
For `COC(=O)[C@@]12CCCN1[C@H](c1ccc(-c3ccc(F)cc3)c(OC)c1)[C@H]1C(=O)N(C)C(=O)[C@H]12`, the activity change, negative = cytotoxicity was “inactive”.
With `O=C(c1ccccc1)N1CCN(c2ncnc3sc4c(c23)CCC4)CC1` the activity change, negative = cytotoxicity was “inactive”.
With `CCN(Cc1nc2cc(Cl)ccc2c(=O)[nH]1)C(=O)c1cc(C2CC2)nn1-c1ccccc1` the activity change, negative = cytotoxicity was “inactive”.
With `Cc1cc(C)c(CN2CCN(C(=O)Cn3cnc4c(NCc5ccccc5)ncnc43)CC2)c(C)c1` the activity change, negative = cytotoxicity was “inactive”.
With `O=C(Cn1ncc2c(=O)oc3ccccc3c21)N1CCC(N2CCCCC2)CC1` the activity change, negative = cytotoxicity was “inactive”.
For `CCOC(=O)C1CCN(C(=O)c2ccc3c(c2)C(=O)N(c2ccccc2C)C3=O)CC1`, the activity change, negative = cytotoxicity was “inactive”.
With `COc1ccccc1[C@@H]1C(c2ccc(F)cc2)=NN(c2ccccc2)[C@H]1C(=O)N1CCOC1=O` the activity change, negative = cytotoxicity was “inactive”.
For `COc1ccccc1CN1C(=O)CN(C2CCCCCC2)C(=O)C1c1ccc(F)cc1` (stereo not given), the activity change, negative = cytotoxicity was “inactive”.
In the case of `CCN(C1CCCCC1)S(=O)(=O)c1ccc(S(=O)(=O)NCc2ccncc2)cc1`, the activity change, negative = cytotoxicity was “inactive”.
For `CC[C@@]12C(=O)N(c3ccccc3)C(=O)N1[C@H](c1ccc(OC)cc1)[C@@H]1C(=O)N(C(C)(C)C)C(=O)[C@@H]12`, the activity change, negative = cytotoxicity was “inactive”.
For `Cc1nc2sccn2c1-c1csc(NCc2ccccc2)n1`, the activity change, negative = cytotoxicity was “inactive”.
With `O=C(CN(Cc1ccccc1)S(=O)(=O)c1ccc(F)cc1)NCCC1=CCCCC1` the activity change, negative = cytotoxicity was “inactive”.
In the case of `O=C(CN(Cc1ccccc1F)S(=O)(=O)c1ccc(Cl)cc1)NCCC1=CCCCC1`, the activity change, negative = cytotoxicity was “inactive”.
